Source: PubChem (several laboratories)
Mtb hypoxia rep = PubChem AID 1159583. M. tuberculosis hypoxia-regulated fluorescent reporter, fluorescence. fluorescence inhibition, % (test concentration not listed). actives 0.1% (n = 300,000); in the data active = fluorescence inhibition mostly above about 23%, no sharp cut-off; inactive = mostly below about 17%
MazEF act = activators of E. coli MazEF toxin-antitoxin RNase, primary screen, biochemical, fluorescence, uHTS | actives 0.32% (n = 350,000) | FAM/BHQ RNA-DNA oligo cleavage fluorescence, 5 h | activation, % at 20 µM; in the data active = activation above about 50%
Target sequence (P0AE70 whole entry, looked up): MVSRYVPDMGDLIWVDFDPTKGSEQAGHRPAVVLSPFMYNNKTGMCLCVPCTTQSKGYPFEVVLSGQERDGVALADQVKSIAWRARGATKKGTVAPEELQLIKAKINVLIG
BH1578 lux ind = inducers of Vibrio cholerae quorum light production without autoinducers, primary screen, BH1578 luxS cqsA deficient, single point | V. cholerae BH1578 lux reporter, luminescence, 6 h | activation, % at 18.7 µM | actives 0.16% (n = 350,000) | AID 588436, 2011; in the data active = activation mostly above about 9.7%, no sharp cut-off
PriA SSB inh = inhibitors of Klebsiella pneumoniae PriA binding to SSB C-terminal tail, primary screen, biochemical, AlphaScreen; PriA–SSB C-terminal tail interaction (Klebsiella pneumoniae); AlphaScreen SSBct-PriA binding, biotinylated peptide; inhibition, % at 33 µM; actives 0.6% (n = 430,000); in the data active = inhibition mostly above about 37%, no sharp cut-off; inactive = mostly below about 20%;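 note: plate controls were negative control peptide for no effect and reference peptide for full effect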
Numbers without * were called inactive; i = inactive; / = no result shown; + = active, no number. Shown are actives, neighbours in structure and some others; about 0.94% of the full set was active somewhere.

SMILES	Mtb hypoxia rep	MazEF act	BH1578 lux ind	PriA SSB inh
O=C(NCc1cccs1)N1CC[C@H](c2ccc3c(c2)OCO3)C1	/	/	/	2
COc1ccc(N=Nc2cc(OC)c(N)cc2OC)cc1	9	9	-4	62*
CCOc1cccc2sc(Nc3nc4cc5c(cc4s3)OCO5)nc12	/	/	/	-4
O=C(Nc1cnc(N2CCN(c3ccccn3)CC2)nc1)c1ccccn1	/	/	/	1
COc1ccc(-c2nc(C#N)c(N3CCCCC3)o2)cc1	10	0	-1	50*
C[C@H](CO)N1C[C@H](C)[C@@H](CN(C)S(C)(=O)=O)Oc2c(NC(=O)Nc3ccc4c(c3)OCO4)cccc2C1=O	-8	-8	i	-14
CSc1nc(-c2ccc(C)cc2)nc(C(Cl)Cl)n1	78*	6	-7	-6
Cc1cc(C(=O)Nc2ccc(Nc3ccccc3)cc2)ccc1[N+](=O)[O-]	4	29	0	54*
O=[N+]([O-])c1ccc(C=NNc2ccccc2)cc1	9	28	-1	8
O=C1c2ccccc2C(Nc2ccc(S(=O)(=O)N3CCOCC3)cc2)N1c1ccccn1 (stereo not drawn)	-2	2	i	-5
O=C(NCC1CCCO1)C1CC(=O)N(C2CCOCC2)C1 (stereo not drawn)	/	/	/	-1
Cc1cc(C)n(-c2cc(NCCNC(=O)c3cc(-n4cccn4)nc(C)n3)ncn2)n1	/	/	/	-8
CCSc1nnc(NC(=O)c2ccccn2)s1	8	4	i	86*
Cc1cc(C)cc(C(=O)N2CCC3(CC2)NCCc2[nH]cnc23)c1	-8	-3	0	94*
COc1cccc(N=Cc2c(O)n(-c3cccc(C)n3)c(=O)c3ccccc23)c1	4	-2	0	7
COc1cc(OC)c(OC)cc1C=NN(C)c1ccccc1	8	/	/	73*
COc1ccc(NC(=O)CS(=O)(=O)c2ccc(C)cc2)c(OC)c1	2	4	0	-8
CC[n+]1c(/C=C/N(C)c2ccccc2)n(-c2ccccc2)c2ccc(-c3nc4ccccc4s3)cc21	/	68*	i	14
COc1ccc(-c2nnc3sc(-c4ccccn4)nn23)cc1	/	/	/	56*
CC(=O)Nc1ccc(SCCCC(=O)NCCCn2ccnc2)nn1	/	/	/	-4
CCC(=O)c1cn(CC(=O)Nc2ccccc2Cl)c2ccccc12	-5	54*	0	7
O=C(N/N=C\c1ccc(-c2ccc([N+](=O)[O-])cc2)o1)c1ccc2c(c1)OCO2	/	86*	0	/
COc1ccc(-c2cnc(SCC(=O)Nc3nc(C(C)(C)C)cs3)n2Cc2ccco2)cc1	-11	-4	-1	25
O=C(Nc1ccc(S(=O)(=O)N2CCCCCC2)cc1)c1ccco1	5	4	-2	-8
Cn1cccc1C(=O)Nc1nc(-c2ccccn2)cs1	16	8	/	85*
SMILES	Mtb hypoxia rep	MazEF act	BH1578 lux ind	PriA SSB inh
Cc1cc(C)n2nc(C(=O)NCCn3nc(-n4cncn4)ccc3=O)nc2n1	/	/	/	-3
CCc1ccc(C(=O)Nn2c(C)nc3ccccc3c2=O)cc1	7	-5	-1	-14
Oc1c(I)cc(I)c2cccnc12	7	-5	i	58*
COc1ccc(CCNC(=O)c2cc3c(=O)n4ccccc4nc3n(Cc3ccco3)c2=N)cc1OC	39*	10	0	10
O=C(Nc1ccc(C(=O)N2CCOCC2)cc1)c1cnn2c(C(F)F)cc(-c3ccccc3)nc12	0	66*	1	-15
O=C(NCCc1ccccc1)NCCn1ccnc1-c1ncccn1	/	/	/	96*
COC[C@H]1OC(=O)c2coc3c2[C@@]1(C)C1=C(C3=O)[C@@H]2CCC(=O)[C@@]2(C)C[C@H]1OC(C)=O	/	67*	i	-16
O=C(c1cncc(Br)c1)N1CC(Oc2nc3c(Cl)cccc3s2)C1	/	/	/	-10
CCN(CC)CCn1c(=O)n(-c2ccc(Cl)cc2)c(=O)c2c3c(sc21)CN(C)CC3	10	660*	-1	3
O=C(Cc1csc(Nc2ccccc2)n1)NC1CCN(Cc2ccccc2)CC1	/	/	/	11
O=C(NCCn1ccc(-c2ccccn2)n1)c1ccccc1C(F)(F)F	/	/	/	6
O=C(NCc1ccc(F)cc1)c1cnn2ccccc12	2	-3	0	104*
Cc1cc(C)n(-c2nc3nonc3nc2Nc2cccc(C)c2C)n1	5	190*	i	0
CCOC(=O)c1c(-c2ccncc2)csc1N	/	2	i	-2
O=C(NCC1(O)CCOc2ccccc21)c1cnccn1 (stereo not drawn)	/	/	/	-5
COc1ccc(Nc2nc3cc(C)ccc3cc2C#N)c(OC)c1	2	62*	-1	-6
CN(C)S(=O)(=O)NC1CCN(c2ccc(C(F)(F)F)cn2)C1 (stereo not drawn)	/	/	/	7
Oc1ccc(CN2CCc3ccccc3C2)c2cccnc12	7	4	i	101*
CCN(CC)c1ccc(Nc2nc(Cl)ncc2Br)cc1	7	3	-2	41*
CCOc1ccccc1NC(=O)C(=O)NCC[C@H](O)c1cccc2ccccc12	/	/	/	-14
Cc1ccc2[nH]c3c(N4CCN(Cc5ccccc5)CC4)ncnc3c2c1	4	3	i	22
Cc1ccc(N2CC(NC(=O)NCCCn3ccnc3)CC2=O)cc1C (stereo not drawn)	/	/	/	51*
O=S(=O)(Nc1nc2c(s1)CCCC2)c1ccc2ccccc2c1	/	-1	17*	-5
COc1ccc(-c2ccc3c(=O)cc(-c4ccsc4)oc3c2)cn1	13	70*	-1	-3
CSC1CC2CCC(C1)N2C(=O)c1cc2cc(F)ccc2s1 (stereo not drawn)	/	/	/	-4
SMILES	Mtb hypoxia rep	MazEF act	BH1578 lux ind	PriA SSB inh
S=c1[nH]nc(-c2ccccn2)n1N=Cc1ccccc1	-3	/	/	74*
O=C(O)c1cncc2c1NCCC2	/	/	/	-5
CCOC(=O)c1c(NC(=O)CCCS(=O)(=O)Cc2ccccc2)sc2c1CC[C@H](C)C2	/	/	/	2
O=C(c1ccc(Br)o1)N1CCC(c2ccsc2)CC1	/	/	/	3
CCCc1cc(=O)n(CC(=O)Nc2ccccc2C#N)cn1	/	/	/	-14
COc1ccc(OC)c(NC(=O)c2ccc3c(=O)n(CCc4ccccc4)c(=S)[nH]c3c2)c1	-12	52*	0	-1
CCOc1ccc(NC(=O)Cn2c(C)nc3c(sc4ccccc43)c2=O)cc1	/	/	/	-13
N#Cc1cccnc1N1CCC(CNC(=O)c2ccsc2)CC1	/	/	/	0
Cc1ccc(C)c(CC(=O)Nc2nnc(-c3ccno3)o2)c1	/	/	/	56*
Cc1ccccc1C(=O)NC(=S)Nc1ccccc1N1CCCC1	-6	4	0	39*
Nc1c(C(=O)Nc2ccccc2F)sc2nc(Cc3ccccc3)cc(C(F)(F)F)c12	-3	+	-12	-4
O=[N+]([O-])c1ccc(C=NNc2ccnc3cc(Cl)ccc23)o1	-3	/	/	59*
O=C(c1cc2n(n1)CCCO2)N1CCN(c2ccccc2F)CC1	/	/	/	-13
O=c1c(-c2cc3ccccc3o2)[n+]([O-])c2ccccc2n1OCc1ccccn1	3	119*	0	-11
COc1ccc(S(=O)(=O)N2CCCC2CNC(=O)C(=O)Nc2ccc(C)cc2)cc1 (stereo not drawn)	5	-5	0	-2
